Measurements taken from PubChem BioAssay AID624351 (Southern Research Specialized Biocontainment Screening …, 2012).
Screen size: about 2,400 compounds; about 1,400 (58%) were called active. So high a share suggests a set chosen from earlier hits. Some of the results follow. Unmarked numbers belong to inactive results.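 How the source made its calls: active means inhibition of 30% or more at any tested dose; inconclusive means primary hits over the limit that were never retested; inactive means the rest.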

test: ADP Hunter readout inhibition without MgcRacGAP – biochemical, coupled enzyme counter-screen, artefact control for MgcRacGAP inhibitor project, dose response (AID 624351); settings: fluorescence, no MgcRacGAP; series mostly up to 80 µM; inhibition: at the top concentration;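 further: signal is the ADP detection kit reading of free GDP without any GAP enzyme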;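 on inhibition: 0% = median positive control wells and 100% = median negative control wells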

| Compound | inhibition | IC50 |
| --- | --- | --- |
| COc1cc(C(=S)NC2CCCCC2)ccc1O |  | 36.7 µM (active) |
| O=c1oc(-c2ccc(O)c(O)c2)cc2cccc(O)c12 |  | 20.7 µM (active) |
| CCN(CC)CCOC(=O)c1ccc(N/C=C(/C#N)c2nc(-c3ccc4c(c3)OCO4)cs2)cc1 | 5.24% |  |
| Cc1cc(C)c(S(=O)(=O)Nc2ccc(N(C)C)cc2)c(C)c1-n1cnnn1 |  | 44.4 µM (active) |
| Nc1ccc(C(=O)c2ccc3c(c2)OCCO3)cc1N |  | 24.2 µM (active) |
| CCn1nc(C)c(Br)c1C(=O)Sc1ccccc1Cl | 0.17% |  |
| COc1ccc(NC(=O)CNCc2cccs2)c(OC)c1 | 14.5% |  |
| O=C1CSC(=Nc2ccc(O)cc2)N1 |  | 42 µM (active) |
| COCC(C)NCc1ccc(OC)c(Br)c1 (stereo not given) | 20.1% |  |
| COc1cc(/C=C2\SC(=Nc3ccccc3OC)NC2=O)ccc1O |  | 25 µM (active) |
| CCC(CC)N1CCN(C(=O)c2cccc(Cl)c2)CC1 | 16.6% |  |
| S=c1[nH]nc(-c2cccnc2)n1/N=C/c1cccs1 |  | 42.7 µM (active) |
| CCn1c(-c2ccccc2)csc1=Nc1ccc(O)cc1 |  | 35.8 µM (active) |
| COc1cc(/C=N/Nc2nc3ccccc3[nH]2)ccc1O |  | 17.9 µM (active) |
| CCOC(=O)C1CCN(Cc2cccc(Oc3ccccc3)c2)CC1 | 11.4% |  |
| Nc1nc(Sc2ccc([N+](=O)[O-])c3nonc23)c2[nH]cnc2n1 | 0.9% |  |
| COc1ccc(C(=O)/C=C(\C)Nc2ccc(NC(C)=O)cc2)cc1 | 14.6% |  |
| COc1cc(/C=C/C(=O)OCC(=O)Nc2ccc3c(c2)OCO3)ccc1O |  | 42.1 µM (active) |
| Cc1c(N=Nc2ccc(O)cc2)c(=O)n(-c2ccccc2)n1C |  | 19.5 µM (active) |
| Cc1cc(=O)oc2c(O)c(O)ccc12 |  | 28.8 µM (active) |
| COc1ccccc1COCC(O)CNCC1(N2CCCCC2)CCCCC1 (stereo not given) | 19.2% |  |
| CC1=NN(c2ccccc2)C(=O)/C1=C/C=C/c1ccc(N(C)C)cc1 | 2.39% |  |
| COc1cc(/C=N/NC(=O)c2cc3ccccc3[nH]2)ccc1O |  | 20.8 µM (active) |
| S=c1[nH]cc2cnccn12 |  | 72.1 µM (active) |

| Compound | inhibition | IC50 |
| --- | --- | --- |
| O=C(Nc1ccc(C2=NCCN2)cc1)c1ccc(C(=O)Nc2ccc(C3=NCCN3)cc2)c([N+](=O)[O-])c1 | 3.21% |  |
| CCOc1cc(/C=N/NC(=O)CCc2n[nH]c(=O)[nH]c2=O)ccc1O |  | 55.6 µM (active) |
| COc1ccc(OC(=O)COc2ccc(C)cc2)cc1 | 28.1% |  |
| COCCNCc1nc2sc(C)c(-c3ccccc3)c2c(=O)[nH]1 | 12.2% |  |
| CCc1nnc(N/N=C/c2c(C)[nH]c3ccccc23)n1N |  | 45.9 µM (active) |
| CN(c1ccc(O)cc1)c1nc(-c2cccnc2)cs1 |  | 19.9 µM (active) |
| C=CCOc1ccc(C=NNc2ccc(S(=O)(=O)Nc3ccccc3C(=O)O)cc2[N+](=O)[O-])cc1OC | 4.51% |  |
| COc1cc(CN2CCN(C(=O)CC(C)C)CC2)cc(OC)c1O | 22.5% |  |
| COc1ccc(S(=O)(=O)N2CCC(N3CCN(c4ccccc4OC)CC3)CC2)cc1 | 18.6% |  |
| CC(C)c1ccc(/C=N/N2CCCCC2)cc1 | 15.9% |  |
| CC(NCCCOc1cccc2ccccc12)c1ccccc1 (stereo not given) | 16.6% |  |
| Cc1ccc(/C=C/C(=O)Nc2ccc([N+](=O)[O-])c(NC(=O)/C=C/c3ccc(C)o3)c2)o1 | -7.16% |  |
| N#CC1=C(S)N(c2ccccc2)C2(CCCCC2)NC1=O | -2.39% |  |
| COc1ccc(Cn2nnnc2C(c2cccnc2)N2CCN(c3ccc(O)cc3)CC2)cc1 (stereo not given) |  | 50.3 µM (active) |
| COc1cc(/C=C2\C(=O)N(c3cccc(C(=O)O)c3)N=C2C)ccc1OCc1ccccc1 | 3.07% |  |
| CCOC(=O)C1=C(COC(=O)/C=C/c2ccc(O)c(OC)c2)NC(=O)NC1C (stereo not given) |  | 53.1 µM (active) |
| O=C(Cn1sc2ccccc2c1=O)Nc1ccccc1 | -1.87% |  |
| O=C1C=CC(=O)c2c(O)c(N3CCN(CCO)CC3)c(Cl)c(O)c21 | 5.58% |  |
| Cc1ccc(-c2csc3n[nH]c(=S)n23)cc1 |  | 61.8 µM (active) |
| COc1ccc(N)cc1NC(=O)CN1CCOCC1 | 26.4% |  |
| C(=N\Nc1nc2ccccc2[nH]1)/c1c[nH]c2ccccc12 |  | 37.6 µM (active) |
| COc1ccccc1C(=O)N1CCN(Cc2cccnc2)CC1 | 4.78% |  |
| CN(C)CCCNCC(=O)c1c(-c2ccccc2)n(C)c2ccccc12 | -1.7% [at 10 µM] |  |
| CC(C(=O)Nc1ccccc1C(F)(F)F)N1CCN(C)CC1 (stereo not given) | 14.4% |  |

| Compound | inhibition | IC50 |
| --- | --- | --- |
| COc1ccc(-n2sc3ccc(F)cc3c2=O)cc1 | 22.9% |  |
| c1ccc(-c2ccccc2OCCN2CCOCC2)cc1 | 21.1% |  |
| CCOC(=O)/C(C#N)=C\c1c(OCC)n(CC)c2ccccc12 | 11.6% |  |
| COc1cc(/C=N/NC(=O)C2=NNC(=O)C2C)ccc1O (stereo not given) |  | 74.7 µM (active) |
| O=C1NC2c3c(I)sc(I)c3C(=O)C2O1 (stereo not given) | -1.56% |  |
| COc1cc(/C=N/NC(=O)C(C)Nc2n[nH]c(=O)[nH]c2=O)ccc1O (stereo not given) |  | 69.5 µM (active) |
| O=C1C(Cl)=C(NC(=O)c2ccccc2)C(=O)C(Cl)=C1NC(=O)c1ccccc1 | -0.63% |  |
| CC1=NN(c2ccccc2)C(=O)C1/C=C1\NC(=S)NC1=O (stereo not given) | 27.2% |  |
| CCCCOc1ccc(NC(=O)CN2CCN(CC)CC2)cc1 | 29.1% |  |
| COc1cc(/C=N/N=C(\N)c2nonc2N)ccc1O |  | 30.3 µM (active) |
| CCOc1cc(/C=C2\CN(CC)C/C(=C\c3ccc(O)c(OCC)c3)C2=O)ccc1O |  | 61.9 µM (active) |
| Oc1ccc(NC(=S)Nc2ccccc2)cc1 |  | 55.5 µM (active) |
| Cn1c(N=Nc2ccc(N3CCOCC3)cc2)[n+](C)c2ccccc21 |  | 58.3 µM (active) |
| O=C(c1cccc(Cl)c1)N1CCN(Cc2ccncc2)CC1 | 23.4% |  |
| Nc1c(/C=C2/C=CC(=O)C(O)=C2)c(=O)nc2sc(CC(=O)N3CCCC3)nn12 |  | 59.4 µM (active) |
| Nc1ccc(N2CCOCC2)c(Cl)c1 |  | 51.3 µM (active) |
| C[n+]1c(-c2ccccc2)cc2c(=Cc3ccccc3)c3ccccc3n21 | 1.82% |  |
| Cc1cccc(/C(N)=N/OC(=O)N2c3ccccc3Sc3ccccc32)c1 | 26.5% |  |
| CCN(CC)CCn1c2ccccc2c(=O)c2c(O)ccc(O)c21 | -1.29% |  |
| C=CCc1c(C)nc(-c2ccccc2)nc1Nc1ccc(O)cc1 |  | 41.3 µM (active) |
| COc1cc(C(C)=NNC(=O)c2ccncc2)ccc1O |  | 36.8 µM (active) |
| CCN(CC)S(=O)(=O)c1ccc(C)c(NC(=O)CN2CCN(C)CC2)c1 | 11.1% |  |
